Results: PubChem BioAssay (NCI)
The panel holds about 83,000 compounds, 20% with a hit somewhere; the sample as a whole holds those more often.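 Negative percent growth values reflect cell death: -40 means 40% of the cells present at the start died, and -100 means all died.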 Unmarked numbers belong to inactive results. The source made the active and inactive calls. The calls were made as follows: active = growth percent below 10; inactive = the rest.

Experiments:
Experiment in all cases: NCI-60 one-dose screen, 48 h (100 = growth as untreated, 0 = no growth, -100 = all killed)
Settings in all cases: 10 µM unless noted
DU-145 prostate = test system: DU-145 prostate
K-562 leukemia = test system: K-562 leukemia
MALME-3M melanoma = test system: MALME-3M melanoma
MDA-MB-231 breast = test system: MDA-MB-231 breast
RXF 393 renal = test system: RXF 393 renal
SF-268 CNS = test system: SF-268 CNS
SF-539 CNS = test system: SF-539 CNS
UACC-257 melanoma = test system: UACC-257 melanoma
M14 melanoma = test system: M14 melanoma
HCT-15 colon = test system: HCT-15 colon
HT29 colon = test system: HT29 colon
SNB-75 CNS = test system: SNB-75 CNS
SNB-19 CNS = test system: SNB-19 CNS
U251 CNS = test system: U251 CNS
PC-3 prostate = test system: PC-3 prostate
SK-MEL-5 melanoma = test system: SK-MEL-5 melanoma
UACC-62 melanoma = test system: UACC-62 melanoma
LOX IMVI melanoma = test system: LOX IMVI melanoma
SK-MEL-28 melanoma = test system: SK-MEL-28 melanoma

| Structure (SMILES) | growth (DU-145 prostate) | growth (K-562 leukemia) | growth (MALME-3M melanoma) | growth (MDA-MB-231 breast) | growth (RXF 393 renal) | growth (SF-268 CNS) | growth (SF-539 CNS) | growth (UACC-257 melanoma) | growth (M14 melanoma) | growth (HCT-15 colon) | growth (HT29 colon) | growth (SNB-75 CNS) | growth (SNB-19 CNS) | growth (U251 CNS) | growth (PC-3 prostate) | growth (SK-MEL-5 melanoma) | growth (UACC-62 melanoma) | growth (LOX IMVI melanoma) | growth (SK-MEL-28 melanoma) |
| --- | --- | --- | --- | --- | --- | --- | --- | --- | --- | --- | --- | --- | --- | --- | --- | --- | --- | --- | --- |
| CN1CCN(Cc2ccc(NC(=O)c3cncc(C#Cc4ncc5cnccn45)c3)cc2C(F)(F)F)CC1 | 46.8% | 8.73% (active) | 14.7% | 25.6% | 51.1% | 56.4% | 37.8% | 55.3% | 9.27% (active) | 56.7% | 27.4% | 38.1% | 94.5% | 64.2% | 54.9% | 55.3% | 57.3% | 26.5% | 38.1% |
| C/C(=N\OC(=O)Nc1cccc(Cl)c1)c1ccccc1 | 102% | 90.1% | 98.2% | 103% | 87.5% | 113% | 104% | 104% | 108% | 94.2% | 94.4% | 80.4% | 106% | 93.5% | 94% | 94.8% | 93.7% | 110% | 95.2% |
| CC(C)COC(=O)NC(C)(C)C | 115% | 92.8% | 107% | 119% | 113% | 109% | 101% | 102% | 104% | 98% | 93% | 86.7% | 111% | 107% | 102% | 109% | 107% | 103% | 113% |
| COc1ccc(C(=O)C(C#N)c2cc(OC)c(OC)c(OC)c2)cc1 (stereo not drawn) | 114% | 98.1% | 106% | 115% | 103% | 114% | 93.8% | 97.4% | 102% | 102% | 99.2% | 90.7% | 108% | 98.2% | 99% | 102% | 105% | 97.8% | 104% |
| Clc1cc(Br)ccc1-c1ccc(CNCC2CCNCC2)o1 | 62.4% | 18.9% | -4.35% (active) | 50.8% | 64.8% | 45% | 29.6% | 79.6% | 55.2% | 55.1% | 31.7% | 9.93% (active) | 42.1% | 16.9% | 54.1% | 61.5% | 59.4% | 23.4% | 42.3% |
| Cc1cc(NC(=O)C2c3ccccc3C(=O)N(CC(C)C)C2c2cccs2)no1 (stereo not drawn) | -9.63% (active) | 3.46% (active) | -62.1% (active) | -14.2% (active) | -88.3% (active) | 27.8% | 18.2% | -8.81% (active) | 1% (active) | 7.04% (active) | -29.4% (active) | 61.4% | 81.9% | 21.2% | 9.17% (active) | 14.2% | -84.5% (active) | -85.3% (active) | -86.8% (active) |
| CN(CCO)c1ccc(N2Cc3ccccc3OC3=C2C(=O)c2c(O)ccc(O)c2C3=O)cn1 | -98.8% (active) | -1.58% (active) | -86.1% (active) | -90.2% (active) | -96.6% (active) | -59.7% (active) | -68.9% (active) | -91.6% (active) | -89% (active) | -83.6% (active) | -49% (active) | -13.7% (active) | 6.43% (active) | -24.8% (active) | -14.8% (active) | -94.9% (active) | -88.3% (active) | -86.6% (active) | -83.4% (active) |
| Nc1nc(N)c2cc(CNc3ccc(Cl)c(Cl)c3)ccc2n1 | 44.6% | -72.3% (active) | 47.1% | -23.9% (active) | 26.5% | 35% | 23.7% | 32.4% | -69.7% (active) | 9.76% (active) | -75.2% (active) | 40.1% | 31.5% | -78.1% (active) | 22.5% | 15.4% | 21% | -54.8% (active) | 60.1% |
| COc1ccc(-n2nc(C(=O)NCC(=O)Nc3nc4cc(OC)ccc4s3)c3ccccc3c2=O)cc1 | -28.9% (active) | 73.9% | -13.8% (active) | -13.6% (active) | -38.1% (active) | -13.6% (active) | -93% (active) | -4.82% (active) | 44.3% | 64.7% | -24.4% (active) | -65.9% (active) | 0.597% (active) | -39.8% (active) | 3.92% (active) | 48.9% | 31.2% | -32.4% (active) | 21.1% |
| Fc1cnccc1-c1nc2ccc3[nH]ncc3c2c2c1CCCC2 | 24.1% | 30.9% | 44.2% | 51.2% | -23.9% (active) | 31.9% | 5.76% (active) | 63% | 26% | 12.4% | 25.4% | -25.5% (active) | 44.2% | 29.6% | 27.1% | 29% | 17.3% | 22.8% | 24.3% |
| Clc1ccc2c(c1)-c1ccccc1C1=NCCN12 | 30.8% | 9.07% (active) | 11.5% | 45.6% | 2.19% (active) | 41.1% | 33.8% | 14.2% | 37.8% | 20% | 4.08% (active) | 49.5% | 41.6% | 25% | 28.5% | 19.9% | 30.3% | 11.7% | 43.2% |
| O=C(/C=C/c1ccccc1)n1c(-c2ccccc2)nc2ccccc21 | 113% | 103% | 112% | 117% | 102% | 110% | 95.3% | 92.4% | 104% | 98.2% | 110% | 85.6% | 94.7% | 96.2% | 95.6% | 97.4% | 103% | 100% | 108% |
| CCCCCCCCCCCCCCC(C(=O)OCC)C(=O)OCC | 110% | 121% | 92.8% | 101% | 113% | 110% | 105% | 106% | 108% | 99.5% | 115% | 94.7% | 102% | 104% | 108% | 99.3% | 101% | 119% | 102% |
| Cc1ccc(-c2cnc3sc4ccc(Cl)cc4n23)cc1 | 101% | 110% | 110% | 85% | 104% | 98.5% | 94.4% | 112% | 100% | 100% | 99.8% | 93.9% | 96.4% | 105% | 82.6% | 95.6% | 87.9% | 94.2% | 109% |
| Cc1nn(-c2ccc(Cl)cc2)c(=O)n1CCN1CCOCC1 | 78.5% | 70.1% | 59.1% | 57.3% | 42.1% | 48.4% | 67% | 73.4% | 69.8% | 74.2% | 104% | 7.65% (active) | 58.7% | 42.9% | 80.8% | 80.3% | 82.8% | 81.6% | 92.9% |
| COc1ccc(C2C=C(c3ccc(Cl)cc3)N=C3SC=CN32)cc1 (stereo not drawn) | 129% | 104% | 108% | 112% | 122% | 119% | 104% | 108% | 109% | 110% | 106% | 86.7% | 115% | 105% | 86.7% | 111% | 116% | 99.6% | 97.6% |
| COc1cc2cc(C(=O)Nc3ccccc3)c(N)nc2cc1OC | 12.7% | -49.2% (active) | -78.2% (active) | -49.6% (active) | -14.7% (active) | 26.2% | 34.3% | -81.3% (active) | -67.3% (active) | 2.25% (active) | -70.6% (active) | 15.5% | 21.2% | -6.06% (active) | 17.7% | -95.1% (active) | -85.3% (active) | -93.3% (active) | -98.3% (active) |
